Source: PubChem
Hits are enriched below; roughly 0.92% of the tested compounds scored in any of these assays.
RPL19A TOR yeast = RPL19A-GFP expression modulators in yeast, primary screen, cell-based, S. cerevisiae, multiplex flow cytometry, MLPCN | S. cerevisiae RPL19A-GFP strain, 3 h; active compounds read low | percent response vs DMSO, % at 10 µM | 0.3% of 330,000 active;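 active = percent response vs DMSO below 50%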;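 also: median channel GFP fluorescence of the barcoded RPL19A-GFP strain; ratio of sample median GFP to plate DMSO average so 100% = DMSO; lower means less RPL19A-GFP as with rapamycin TOR inhibition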
LAP4 TOR yeast = modulators of LAP4-GFP expression in yeast, primary screen, S. cerevisiae, multiplex flow cytometry, MLPCN library; 3 h; median GFP as percent of DMSO wells; GFP response vs DMSO, % at 10 µM; 0.34% of 320,000 active;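 active = GFP response vs DMSO above a set limit, about the screen mean plus 3 SD, cut at about 150% in these data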
MEP2 TOR yeast = modulators of MEP2-GFP levels in yeast, primary screen, S. cerevisiae, multiplex flow cytometry, MLPCN library; S. cerevisiae MEP2-GFP strain, 3 h; 100% = DMSO control level; 0.51% of 330,000 active; GFP response vs DMSO, % at 10 µM;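 active = GFP response versus DMSO above a set limit, roughly screen mean plus 3 SD, cut at about 180% in these data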;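 also: median GFP fluorescence of the barcode-gated MEP2-GFP cells per well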
CIT2-GFP yeast = modulators of CIT2-GFP expression in yeast, primary screen, S. cerevisiae, GFP fusion, multiplex flow cytometry, MLPCN library. GFP response vs DMSO, % at 10 µM. AID 2029, 2009. S. cerevisiae CIT2-GFP strain, 3 h; 100 means same as DMSO wells. 0.065% of 320,000 active;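 active = GFP response relative to DMSO above a set limit, near the screen mean plus 3 SD, cut at about 150% in these data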;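 also: ratio of well median GFP fluorescence to mean of DMSO wells on the plate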
AGP1 TOR yeast = modulators of AGP1-GFP expression in yeast TOR pathway, primary screen, cell-based, multiplex flow cytometry, S. cerevisiae, MLPCN library; AID 2066, 2009; 0.02% of 320,000 active; 3 h; GFP as percent of DMSO wells; GFP response vs DMSO, % at 10 µM;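 active = GFP response relative to DMSO above a set limit, near screen average plus 3 SD, cut at about 150% in these data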;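 also: median GFP channel fluorescence of the gated AGP1 strain per well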
LAP4-GFP pick2 = LAP4-GFP expression modulators in yeast, confirmation, cell-based, second cherry pick, flow cytometry; GFP response vs DMSO, % at 10 µM; S. cerevisiae LAP4-GFP strain, 3 h; 20% of 590 active; AID 2621, 2010; shares compounds with LAP4 TOR yeast;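 active = GFP signal as percent of the solvent control above about 150%, meaning raised reporter expression, limit read from the data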;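 also: ratio of well median GFP fluorescence to plate DMSO mean so 100% = DMSO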
MEP2 cherry2 = modulators of MEP2-GFP levels in yeast, confirmation, S. cerevisiae, flow cytometry GFP, second cherry picks; shares compounds with LAP4 TOR yeast; S. cerevisiae MEP2-GFP strain, 3 h; GFP response vs DMSO, % at 10 µM; 10% of 590 active; AID 2622, 2010;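 active = GFP signal above 150% of the solvent control wells, that is a rise of more than half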;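 also: median channel GFP fluorescence of all gated yeast cells per well; ratio of median GFP to plate DMSO average so 100% = DMSO level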
RPL19A-GFP pick2 = RPL19A-GFP modulators in TOR pathway yeast, confirmation, cell-based, S. cerevisiae, flow cytometry, second cherry pick | shares compounds with LAP4 TOR yeast | S. cerevisiae RPL19A-GFP strain, 3 h; active compounds read low; 100% means same as DMSO wells | GFP response vs DMSO, % at 10 µM | 3% of 590 active;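 active = under 65% GFP response relative to DMSO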;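 also: median GFP channel fluorescence per well over the all cells gate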
CIT2 GFP CP2 = modulators of CIT2-GFP expression in yeast, confirmation, flow cytometry, second cherry pick, single plex. shares compounds with LAP4 TOR yeast. S. cerevisiae CIT2-GFP strain, 3 h; DMSO control wells read 100%. GFP response vs DMSO, % at 10 µM. 8% of 590 active. AID 2624, 2010;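 active = GFP response vs DMSO above about 150%, limit read from the data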;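 also: median green fluorescence per well over all gated yeast cells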
AGP1 GFP CP2 = AGP1-GFP expression modulators, hit retest, confirmation, cell-based, flow cytometry, S. cerevisiae, cherry pick set 2 | shares compounds with LAP4 TOR yeast | S. cerevisiae AGP1-GFP strain, 3 h | percent response vs DMSO, % at 10 µM | 590 tested, under 10 active | AID 2643, 2010;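 active = over 150 percent of DMSO response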;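 also: median GFP channel fluorescence over all cells without mother daughter split; sample median GFP divided by mean DMSO control so 100% equals DMSO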
s288c autofluor = compound autofluorescence in yeast s288c, dose response, artefact control for yeast TOR pathway GFP screen, s288c strain; 610 tested, under 10 active; AID 2757, 2010; fluorescence change (kMESF span) at 33 µM; S. cerevisiae s288c, 520 nm autofluorescence, flow cytometry, 3 h; active compounds read high; zero means same as solvent-only cells; shares compounds with LAP4 TOR yeast;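 active = fluorescence span over the dose series, or activity score, above about 33, limit read from the data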
Yeast autofl DR = autofluorescence of compounds in yeast s288c, dose response, artefact control for yeast TOR pathway GFP screen, primary hits, KU SAR, s288c parental; shares compounds with LAP4 TOR yeast; S. cerevisiae s288c parental, compound autofluorescence, flow cytometry, 3 h; fluorescence change (span) at 33 µM; 110 tested, under 10 active; AID 488829, 2010;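 active = fluorescence change span, or the activity score built from it, above 25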
TORC1 bypass gr = wild-type yeast growth inhibition sparing TORC1 bypass cells, mechanism study for yeast TOR pathway GFP screen, BY4741 wild type, TORC1 bypass strain. shares compounds with LAP4 TOR yeast. S. cerevisiae BY4741 spot growth rating, 48-72 h; active compounds read low. growth rating (0-3) at 30 µM. 120 tested, under 10 active;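 active = growth rating at most 1 for wild type yeast while the TORC1 bypass strain still grows fully, rated 3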
Starred values were filed as active, the others as inactive.

Screening O=[N+]([O-])c1cc(Cl)cc(/C=N\Nc2ccccn2)c1O returned RPL19A TOR yeast 52, LAP4 TOR yeast 147, MEP2 TOR yeast 122, CIT2-GFP yeast 74, AGP1 TOR yeast 46, LAP4-GFP pick2 179*, MEP2 cherry2 192*, RPL19A-GFP pick2 82, CIT2 GFP CP2 165*, AGP1 GFP CP2 84 and s288c autofluor 2.7.
Screening COc1ccc2[nH]c3ccccc3c2c1 returned RPL19A TOR yeast 101, LAP4 TOR yeast 105, MEP2 TOR yeast 105, CIT2-GFP yeast 113 and AGP1 TOR yeast 99.
Cc1ccc(S(=O)(=O)c2ncccc2[N+](=O)[O-])cc1 was read as RPL19A TOR yeast 88, LAP4 TOR yeast 199*, MEP2 TOR yeast 104, CIT2-GFP yeast 99, AGP1 TOR yeast 101, s288c autofluor 0.3, Yeast autofl DR 0.16 and TORC1 bypass gr 3.
C=C1CCN(Cc2ccccc2)S(=O)(=O)c2ccccc21 was read as RPL19A TOR yeast 98, LAP4 TOR yeast 163*, MEP2 TOR yeast 92, CIT2-GFP yeast 85, AGP1 TOR yeast 85, LAP4-GFP pick2 99, MEP2 cherry2 100, RPL19A-GFP pick2 99, CIT2 GFP CP2 93 and AGP1 GFP CP2 95.
Screening CCc1nc2ccccc2c(=O)n1NC(=O)c1c(O)c2cccc3c2n(c1=O)CCC3 returned RPL19A TOR yeast 57, LAP4 TOR yeast 93, MEP2 TOR yeast 83, CIT2-GFP yeast 81, AGP1 TOR yeast 58, LAP4-GFP pick2 114, MEP2 cherry2 129, RPL19A-GFP pick2 64*, CIT2 GFP CP2 122, AGP1 GFP CP2 39 and s288c autofluor 2.2.
Screening C=CCNC(=O)COC(=O)C1CCN(S(=O)(=O)c2ccc3c(c2)OCCO3)CC1 returned RPL19A TOR yeast 100, LAP4 TOR yeast 99, MEP2 TOR yeast 98, CIT2-GFP yeast 98 and AGP1 TOR yeast 98.
